High-throughput results from PubChem BioAssay.
BAZ2B block: inhibitors of human BAZ2B bromodomain. AlphaScreen BAZ2B-H3K14Ac peptide displacement. Potency, µM (series often up to 114 µM), for the others: at the top dose activity change, negative = inhibition, usual class: inhibitors. Q9UIF8. actives 4.4% (n = 360,000); further: on the % scale 0 is the no-effect control and ±100 the full control effect; nearly all actives have a fitted effect of over 60% in size
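BAZ2B 50 nM plus b-H3(5-23)K14Ac 50 nM, PBS pH 7.4/0.01% Tween-20, 30 min RT; compound added (max 110 uM), 30 min RT; streptavidin donor/Ni-chelate acceptor beads 10 ug/mL final, 20 min dark; AlphaScreen read.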
Sfp inh: blocks B. subtilis Sfp PPTase activity; Q9F4F7; Potency, µM, for the others: largest response in the series, negative = inhibition, usual class: inhibitors; AID 1490; Biochemical Sfp PPTase activity, qHTS; actives 3.5% (n = 310,000);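 further: the enzyme is Sfp with the accession as filed and its product quenches rhodamine fluorescence; 0% = enzyme reaction without inhibitor and -100% = no enzyme wells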
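Step 1, compound plus 15 nM Sfp-PPTase, 15 min, room temperature. Step 2, add rhodamine-CoA (5 uM) and BHQ-2-YbbR (12.5 uM). Step 3, read 525/598 nm fluorescence at 0 and 30 min.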
PLK1 PBD block: PLK1 (human) polo-box domain binding inhibition; Potency, µM, for the others: max response, negative = inhibition, actives largely listed as inhibitors; P53350; actives 2.8% (n = 360,000); Plk1 PBD binding of FITC phosphopeptide, fluorescence polarization; further: series mostly up to about 57 µM; on the % scale 0 is the no-effect control and ±100 the full control effect; nearly all actives have a fitted effect of over 65% in size
G9a inh: G9a (human) methyltransferase inhibition; Q96KQ7; G9a H3K9 monomethylation, AlphaScreen, 2 h; Potency, µM (doses to about 102 µM), inactives show at the highest dose activity, negative = inhibition, most hits filed as inhibitors; actives 8.8% (n = 350,000); further: on the % scale 0 is the no-effect control and ±100 the full control effect; nearly all actives have a fitted effect of over 75% in size
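Enzyme 20 nM + cpd, 15 min RT; add b-H3K9 pep 500 nM / SAM 20 uM; 2 h RT; anti-H3K9me1 Ab 0.5 ug/mL + SA donor / anti-rabbit acceptor beads 20 ug/mL each, 10 min; AlphaScreen read.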
JMJD2A Tudor inh: inhibitors of human JMJD2A Tudor domain; actives 4.4% (n = 390,000); AID 504339; O75164; Potency, µM (top dose mostly 114 µM), for inactives: top-dose activity change, negative = inhibition, most hits filed as inhibitors; AlphaScreen JMJD2A-Tudor / H3K4me3 peptide binding; further: on the % scale 0 is the no-effect control and ±100 the full control effect; nearly all actives have a fitted effect of over 50% in size
HP1b binding inh: blocks HP1-beta chromodomain binding to methylated histone tails; P83916; AlphaScreen HP1-beta / biotin-H3K9me3 peptide binding; Potency, µM (series often up to 114 µM), for inactives: top-dose activity change, negative = inhibition, usual class: inhibitors; actives 0.56% (n = 390,000); AID 540317; further: nearly all actives have a fitted effect of over 70% in size
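AlphaScreen: HP1-beta (50 nM) preformed 30 min with biotin-H3(1-18)K9me3 peptide (50 nM) in PBS pH 7.4, 0.01% Tween-20. Compound added for 30 min at RT, then streptavidin donor/nickel chelate acceptor beads (10 ug/mL) for 30 min.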
Active calls of the source: *; ? = inconclusive; · = not tested or not shown; [ ] = remark or other dose. A selection: hits, their analogues and other compounds. The true share with any hit is near 12%. The call rests on the fitted dose curve; in most records, active means well fitted curve in the direction sought with a large enough effect; inconclusive means small, poorly fitted or top-dose-only effect, or another doubt; inactive means no such curve, though single readings can be large; an effect the other way counts as inactive or inconclusive. Potency means the concentration at half of the fitted maximal effect.

SMILES	BAZ2B block	Sfp inh	PLK1 PBD block	G9a inh	JMJD2A Tudor inh	HP1b binding inh
Clc1cccc(CN2CCc3c([nH]c4ccccc34)C2)c1	50µM*	?	27µM*	·	20µM*	?
COc1ccc(NC(=O)CN2C(=O)/C(=C3\SC(=S)N(C4CCS(=O)(=O)C4)C3=O)c3ccccc32)cc1 (stereo not given)	-20%	14µM*	-7%	·	-6%	?
COc1ccc(C2C(C(=O)c3ccc(C)o3)=C(O)C(=O)N2Cc2ccco2)cc1OC (stereo not given)	?	45µM*	2%	·	4%	31%
Cc1ccc(/C=C/S(=O)(=O)NCC(=O)OCC(=O)Nc2c(F)cccc2F)cc1	3%	·	-13%	20µM*	-13%	13%
CCCn1c(=O)c2sccc2n2c(CCCC(=O)Nc3ccccc3F)nnc12	-18%	·	·	-5%[59 µM]	2%	55%
CC(C)Cn1c(-c2csc3c2CCCC3)n[nH]c1=S	?	?	-6%	8.9µM*	79µM*	1%
O=C(CC1C(=O)N(c2ccccc2)C(=O)N1CCC1=CCCCC1)Nc1ccc(F)cc1 (stereo not given)	-16%	·	·	14%[59 µM]	-18%	21%
CCOC(=O)c1ccccc1NC(=O)Cn1ccn2nc(-c3ccc(OCC)cc3)cc2c1=O	-6%	·	·	15%[59 µM]	-6%	39%
O=C(NC1CCCCC1)c1ccc(CSc2nc3ccncc3n2Cc2ccccc2)cc1	0%	·	·	?	-17%	40%
CCN(CC)S(=O)(=O)c1cccc(-c2n[nH]c(=S)n2CC(C)C)c1	5%	-30%	-9%	3.2µM*	10µM*	8%
CCC(CC)c1nnc(NC(=O)c2c(-c3ccccc3)noc2C)s1	-2%	18%	?	40µM*	-17%	14%
Cn1c(N2CCOCC2)nc2c1c(=O)n(Cc1ccc(Cl)c(Cl)c1)c(=O)n2C	-39%	-18%	-1%	-8%[12.7 µM]	-17%	3%
Brc1cccc(OCCCCn2cncn2)c1	50µM*	?	-11%	25µM*	25µM*	?
COC(=O)c1c(SC)nc2ccccc2c1OCc1ccc(Cl)cc1	142%	·	·	109%[59 µM]	139%	161%
COc1ccc(C(=O)N2CCC2(C)C(=O)NC(C)C)cc1 (stereo not given)	·	·	-5%	·	·	·
CN1C(=O)C(O)(c2sc(N)nc2-c2ccccc2)c2ccccc21 (stereo not given)	-1%	13%	-3%	-17%	-16%	12%
O=C(O)c1ccc(/C=C2\SC(=S)N(NC(=O)c3ccccc3[N+](=O)[O-])C2=O)cc1	-3%	-23%	-11%	?	-19%	16%
S=C(Nc1ccc(Br)cc1)N1CCN(c2ccccn2)CC1	-5%	12%	-3%	35%	-19%	32%
CCCC1=NN2C(=N)/C(=C\c3cc(C)n(-c4cc(C)cc(C)c4)c3C)C(=O)N=C2S1	2%	20µM*	?	5%[59 µM]	?	13%
CC(=O)Nc1ccc(S(=O)(=O)NCc2nc(-c3ccccc3Cl)no2)cc1	-1%	-5%	-2%	10%	-1%	25%
Cc1ccc(NC(=O)Nc2ccc3c(c2)nc(C)n3C)cc1C	2%	14%	·	-3%	·	·
CC1(C)Cc2sc3c(=O)[nH]c(=S)[nH]c3c2CO1	?	28µM*	-9%	·	?	24%
CCC[C@H](NC(=O)[C@H](CC(C)C)N(C)C(=O)CNC(=O)[C@@H](NC(=O)[C@H](Cc1ccccc1)NC(=O)[C@H](CCCCN)NC(=O)[C@@H](N)CC(=O)O)C(C)C)C(N)=O	·	3%	·	·	·	·
Cc1c(C)n(C)c2ccc(C(=O)N3CCN(c4ccccc4)CC3)cc12	40µM*	-9%	-2%	45µM*	35µM*	?
Cc1ccc(-n2[nH]c(=O)c3cccnc32)cc1	-6%	18%	-7%	?	-11%	15%
SMILES	BAZ2B block	Sfp inh	PLK1 PBD block	G9a inh	JMJD2A Tudor inh	HP1b binding inh
C=CCOc1ccc(C2C(C(=O)c3ccco3)=C(O)C(=O)N2c2nnc(C)s2)cc1 (stereo not given)	79µM*	7.1µM*	21µM*	-7%[12.7 µM]	28µM*	-9%
CCN(N)C(=S)Nc1ccc(F)cc1	-18%	-21%	-9%	?	-25%	19%
CC(C)Cn1c(-c2ccco2)n[nH]c1=S	?	-17%	-11%	7.1µM*	4µM*	-8%
CCOc1ccc(NC(=O)COC(=O)CN2CCCCCC2=O)cc1	·	·	4%	·	-5%	39%
FC(F)(F)c1cc(CO[C@H]2CCCN[C@H]2c2ccccc2)cc(C(F)(F)F)c1	·	-17%	·	17%[12.7 µM]	·	·
CCN1CCN(CCNC(=O)Nc2ccc([N+](=O)[O-])cc2)CC1	-6%	0%	2%	-42%	8%	28%
CNC(=O)NC(=O)C(C)OC(=O)c1c2c(nc3ccccc13)/C(=C/c1cccs1)CC2 (stereo not given)	1%	32µM*	-24%	-8%[59 µM]	7%	40%
CC(C)OCCCn1c(SCC(N)=O)nc2c(sc3ccccc32)c1=O	-6%	·	·	-2%[59 µM]	-19%	48%
Cc1ccc2nc(NCc3ccccc3)c(C#N)cc2c1	9%	79µM*	0%	18%	34%	15%
CCSc1nc(-c2cccs2)nc2ccccc12	471%	-7%	24µM*	148%	?	69%
NC(=O)c1ncn([C@@H]2O[C@H](CNS(=O)(=O)c3cc4ccccc4s3)[C@@H](O)[C@H]2O)n1	·	·	-4%	·	-8%	43%
CC(=O)N1c2ccc(S(=O)(=O)Nc3ccc(C)c(C)c3)cc2CC1C (stereo not given)	·	·	·	·	-28%	·
O=C(Nc1ccc2c(c1)OCO2)c1ccccc1SCC(=O)N1CCCC1	13%	-2%	0%	-12%[12.7 µM]	-5%	26%
O=c1ccc2[n+]([O-])c3ccc(O)cc3oc-2c1	10µM*	?	-27%	10µM*	-20%	?
CCCC[n+]1c(C)sc2cc(OC)ccc21	-36%	6.3µM*	-26%	?	16µM*	50%
N#Cc1ccc(C(=O)OCC(=O)Nc2cccc(S(=O)(=O)NC3=NCCC3)c2)cc1	·	·	-4%	·	-22%	49%
O=C(O)c1cccc(Nc2c3ccccc3nc3ccccc23)c1	21%	2%	1%	·	-14%	21%
Nc1ccc2nc(-c3ccc(-c4nc5ccc(N)cc5[nH]4)cc3)[nH]c2c1	?	-6%	1%	5%	-33%	19%
CCCCCc1c2c(cc(O)c1C(=O)O)OC(=O)c1c(cc(OC)cc1C(=O)CCCC)O2	79µM*	6%	27µM*	-12%[59 µM]	-31%	22%
C=CCOC(=O)C1=C(C)OC(N)=C(C#N)C1c1c(C)nn(-c2ccccc2)c1Cl (stereo not given)	-26%	3%	-14%	-12%[59 µM]	-30%	-7%
